Most compounds without a hit are left out; they make up all but 3.8% or so of the library.
TGFb inhibitor: TGF-b pathway inhibition | 410,000 compounds, 1.2% hits | Potency, µM (series often up to 46.1 µM), without a hit: at the top dose activity, negative = inhibition, actives largely listed as inhibitors | AID 588855 | HepG2 CAGA-GFP TGF-b/SMAD3 reporter, GFP fluorescence, 18 h; TGF-beta stimulated, 500 pg/mL final; further: on the % scale 0 is the no-effect control and ±100 the full control effect; nearly all actives have a fitted effect of over 65% in size
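TGF-beta reporter screen: HEPG2 CAGA-GFP, 1% FBS, 500 pg/mL TGF-beta final, 18 h; per-cell GFP summed per well; curves fitted and categorized by class.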
A549 viability: A549 cytotoxicity, counter-screen for Nrf2 inhibitors; Potency, µM (highest dose often 46 µM), inactives show at the highest dose activity change, negative = cytotoxicity, actives largely listed as inhibitors; A549 ARE-Fluc cells, CellTiter-Fluor viability, 18-24 h; AID 504648; 390,000 compounds, 0.16% hits; further: on the % scale 0 is the no-effect control and ±100 the full control effect
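A549 ARE_Fluc cells in 5% FBS OPTI-MEM were exposed to compounds in concentration-response for 18-24 h at 37 deg C. Viability was read by CellTiter-Fluor fluorescence (Ex 405/Em 525) after 30 min, before the luciferase read.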
Nrf2 block: Nrf2 pathway inhibition; 360,000 compounds, 2.1% hits; AID 504444; A549 ARE-Fluc reporter, luciferase luminescence, 18-24 h; Potency, µM (doses to about 46 µM), for the others: at the highest dose activity change, negative = inhibition, hits mostly inhibitors; further: on the % scale 0 is the no-effect control and ±100 the full control effect; nearly all actives have a fitted effect of over 60% in size
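Two sequential reads on A549 ARE_Fluc cells exposed to compound for 18-24 h: a CellTiter-Fluor fluorescence read for viability, then a luciferase luminescence read for Nrf2/ARE activity.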
ATXN2 expr inh: ATXN2 expression inhibition | HEK-293 ATXN2-luciferase reporter, luminescence, 24 h | Potency, µM (series often up to 57 µM), for inactives: at the highest dose activity change, negative = inhibition, usual class: inhibitors | 360,000 compounds, 0.72% hits | AID 1745845; further: on the % scale 0 is the no-effect control and ±100 the full control effect; nearly all actives have a fitted effect of over 55% in size
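qHTS (up to 57 uM final) was run with 24 h compound exposure of reporter cells at 37 °C. Each well was multiplexed: SteadyGlo luminescence measured ATXN2-luciferase expression after a fluorogenic Gly-Phe-AFC viability readout (25 uM final).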
ATXN viability: cell viability loss in ATXN counter-screen; S2 cells (HEK-293 line with an ATXN2-luciferase reporter) viability, CellTiter-Fluor protease fluorescence, 24 h; Potency, µM (doses to about 56.7 µM), usual class: cytotoxic; 400,000 compounds, 0.49% hits; AID 651635; further: nearly all actives have a fitted effect of over 40% in size
HepG2 viability: HepG2 cytotoxicity, counter-screen for TGF-b inhibitors. AID 588856. Potency, µM (doses to about 46.1 µM), for inactives: at the top dose activity change, negative = cytotoxicity, usual class: cytotoxic. HepG2 CAGA-GFP viability, ATP luminescence, 18 h. 410,000 compounds, 0.76% hits
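CellTiter-Glo luminescence gave cytotoxicity after 18 hours at 37 degrees C. The cells were HepG2 CAGA-GFP in 1% FBS DMEM, stimulated with 500 pg/mL TGF-beta after compound addition. %Activity was normalised to no-cell wells (complete cell-killing) and DMSO (no toxicity), and curves were fitted and classified.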
* hit, by the source's call; i = inactive; ? = inconclusive; nt = not tested or not shown. The call rests on the fitted dose curve; in most records, active means well fitted curve in the direction sought with a large enough effect; inconclusive means small, poorly fitted or top-dose-only effect, or another doubt; inactive means no such curve, though single readings can be large; an effect the other way counts as inactive or inconclusive. Potency means the concentration at half of the fitted maximal effect.

SMILES	TGFb inhibitor	A549 viability	Nrf2 block	ATXN2 expr inh	ATXN viability	HepG2 viability
O=C(Nc1ccc(CN2CCOCC2)cc1)c1cc2ccccc2o1	-1%	-1%	?	7%	i	-6%
Cc1ccc(S(=O)(=O)NCc2ccccc2)cc1C(=O)N1CCN(S(=O)(=O)c2ccccc2)CC1	-9%	-2%	0%	8%	i	-18%
Cc1ccc(-c2nnc(N3CCN(C(=O)COc4ccccc4)CC3)c3ccccc23)cc1	?	?	18µM*	?	i	-28%
Cc1ccc(C2c3c(-c4ccccc4O)n[nH]c3C(=O)N2CCc2ccccc2)cc1 (stereo unspecified)	11µM*	?	?	nt	nt	-95%
Nc1c2c(nc3ccccc13)CCCC2	2%	-13%	-9%	?	?	-4%
CC1=C(C(=O)OCC2CCCCC2)C(c2ccc(Cl)cc2)CC(=O)N1 (stereo unspecified)	?	2%	?	-30%	i	13µM*
O=[N+]([O-])c1ccc(Sc2ccncn2)c([N+](=O)[O-])c1	11µM*	nt	nt	nt	nt	10µM*
Cc1ccc(NS(=O)(=O)c2ccc3c(c2)C(=O)c2ccccc2C3=O)c(C)c1	-8%	2%	-14%	-5%	i	3%
Cc1ccc2c(c1)c1c(n2CC(O)CNC2CCCC2)CCCC1 (stereo unspecified)	?	-5%	3%	nt	25µM*	-101%
Cc1ccc(C)c(NC(=S)NNC(=O)c2csc3c2CCC(C)C3)c1 (stereo unspecified)	?	?	21µM*	1%	i	-16%
COc1ccc(-c2cn3nc4c(nc3n2)CCCC4)cc1	14%	2%	nt	16µM*	nt	0%
NC(=O)CC(NC(=O)Cc1ccc(Br)cc1)c1ccc(N2CCN(c3ccc(F)cc3)CC2)c([N+](=O)[O-])c1 (stereo unspecified)	?	-10%	-28%	?	?	11µM*
COc1ccc(-c2cc3nc(C)cc(N)n3n2)cc1	7%	9%	?	-28%	?	10µM*
COc1ccc(C2CC(c3ccccc3Br)=NN2c2ccc(S(N)(=O)=O)cc2)cc1 (stereo unspecified)	?	-18%	?	?	i	13µM*
CCS(=O)(=O)c1ncc(Cl)c(C(=O)Nc2ccccc2OC)n1	3.5µM*	-16%	?	?	nt	-29%
Cc1cc(C)cc(NC(=O)C(=O)NCC(c2ccc3c(c2)OCO3)N2CCN(C)CC2)c1 (stereo unspecified)	-29%	-14%	nt	-38%	?	-52%
COc1cc(/C=C/c2cc(OC(C)=O)c3ccccc3n2)c(OC(C)=O)c([N+](=O)[O-])c1	-1%	15µM*	?	nt	nt	-15%
CCOC(=O)c1c(NC(=O)c2nn(C)cc2[N+](=O)[O-])sc(C)c1C	-6%	4%	-6%	2%	nt	20%
Cc1cccc(-c2nc(CCNC(=O)c3ccccc3Br)cs2)c1	?	7%	nt	nt	nt	-8%
COc1cc2[nH]c(Cl)c([N+](=O)[O-])c2cc1OC	-5%	-2%	3%	-4%	i	-1%
